Source: PubChem
KB-V1 cytotox: kills drug-selected multidrug resistant KB-V1 cells | hit rate 3.4% among 400,000 | Potency, µM (titrated, usually from 46.1 µM), most hits filed as cytotoxic | AID 1347076 | KB-V1 MDR cells viability, CellTiter-Glo, 72 h; note: nearly all actives have a fitted effect of over 60% in size
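KB-V1 cells (P-gp-expressing MDR subline of KB-3-1) in phenol-red-free DMEM with 10% FBS were exposed to library compounds over a concentration series for 72 h at 37 degrees C. Viability read by CellTiter-Glo luminescence; concentration-effect curves fitted after normalization.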
ELG1 DNA repair: ELG1-dependent DNA repair inhibition; hit rate 2.3% among 330,000; AID 504467; HEK293T ELG1-luciferase reporter, luminescence, 16 h; DNA damage induced by 5-fluorouridine; Potency, µM (highest dose often 46.1 µM), most hits filed as inhibitors; note: nearly all actives have a fitted effect of over 55% in size
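DMSO vehicle served as the neutral condition. Each well held 2,000 cells given 5-fluorouridine plus compound; after 16 hr at 37 °C/5% CO2, ONE-Glo was added and luciferase measured 30 min later.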
KB-3-1 tox: KB-3-1 parental cell cytotoxicity. hit rate 1.4% among 400,000. AID 1347075. Potency, µM (highest dose often 46.1 µM), most hits filed as cytotoxic. KB-3-1 viability, CellTiter-Glo ATP luminescence, 72 h; note: nearly all actives have a fitted effect of over 60% in size
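Multi-concentration cytotoxicity screen in KB-3-1 cells grown in DMEM lacking phenol red with 10% FBS. After 72 h at 37 °C with compound, ATP-dependent luminescence was recorded.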
SW480 rerep: DNA re-replication induction in SW480 cells; SW480 DNA re-replication, Hoechst DNA content imaging, 48 h; Potency, µM (titrated, usually from 46.1 µM), most hits filed as activators; hit rate 1.8% among 340,000; AID 624297; note: nearly all actives have a fitted effect of over 55% in size
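First, 250 cells per well were seeded. Next, compound or vehicle (23 nL) was pinned in, plates sat 48 hr at 37 C. Finally Hoechst was added for 40 min before fluorescence scanning.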
MCF10A rereplic: inducers of DNA re-replication in MCF 10A breast cells; Potency, µM (titrated, usually from 46.1 µM), most hits filed as activators; MCF 10A DNA re-replication, Hoechst nuclear intensity, 48 h; hit rate 2.9% among 350,000; note: nearly all actives have a fitted effect of over 50% in size
A number is an active result; – = inactive; ? = inconclusive; · = not tested or not shown; ! = repeats disagree; [ ] = dose if it differs, or a comment. An excerpt weighted towards active compounds, which were near 8.2% of everything screened. Calls come from the whole dose curve; as a rule, active = well fitted curve in the direction sought with a large enough effect; inconclusive = small, poorly fitted or top-dose-only effect, or another doubt; inactive = no such curve, though single readings can be large; an effect the other way counts as inactive or inconclusive.

SMILES | KB-V1 cytotox | ELG1 DNA repair | KB-3-1 tox | SW480 rerep | MCF10A rereplic
CN1C(=O)[C@@H](NC(=O)c2cc3ccccc3[nH]2)N=C(c2ccccc2)c2ccccc21 | · | · | · | ? | –
O=Cc1cn(Cc2ccc([N+](=O)[O-])cc2)c2ccccc12 | ? | – | 6.5µM | ? | 18µM
O=C1CC(N2CCN(c3ccccc3)CC2)C(=O)N1CCc1ccccc1 (centres undefined) | ? | – | – | – | ?
CC1OC(OC2C=C3CCC4C(CCC5(C)C(c6ccc(=O)oc6)CCC45O)C3(C)CC2)C(O)C(OC2OC(CO)C(O)C(O)C2O)C1O (centres undefined) | ? | · | ? | ? | –
CN1CCN(Cc2ccccc2Sc2ccccc2)CC1 | 21µM | – | – | ? | ?
COc1ccc(OC)c(N=Cc2c(O)n(Cc3ccccc3)c(=S)[nH]c2=O)c1 | – | – | – | 29µM | ?
CC12CCC(=O)C=C1CCC1C2CCC2(C)C(O)CCC12 (centres undefined) | 4.1µM | – | ? | – | –
CC1(O)CCC2C3CCC4=CC(=O)CCC4=C3C=CC21C (centres undefined) | 9.2µM | · | ? | – | ?
C[C@H](O)[C@H]1CC[C@H]2[C@@H]3CCC4=CC(=O)CC[C@]4(C)[C@H]3CC[C@]12C | 15µM | ? | – | – | ?
COCCCNC(=O)c1c(NC(=O)c2ccco2)n(Cc2ccccc2)c2nc3ccccc3nc12 | – | – | – | ? | ?
COc1ccc(/C=C2\Oc3cc(OC(=O)N4CCOCC4)ccc3C2=O)c(OC)c1 | – | – | – | ? | –
CC(=O)c1cn(Cc2ccc(C#N)cc2)c2ccccc12 | – | – | – | 7.3µM | –
CCC(=O)O[C@@](Cc1ccccc1)(c1ccccc1)[C@@H](C)CN(C)C | · | · | · | – | –
c1ccc(CCCN2CCN(CCOC(c3ccccc3)c3ccccc3)CC2)cc1 | 10µM | · | ? | ? | 5.2µM
COc1ccc(NC(=O)CN(C)S(=O)(=O)c2ccc3[nH]c(=O)oc3c2)cc1 | – | – | – | ? | –
COCCNC(=O)c1c(N)n(CCC(C)C)c2nc3ccccc3nc12 | 16µM | 5.8µM | – | ? | 3.3µM
O=C1CN=C(c2cc([N+](=O)[O-])ccc2Cl)c2cc([N+](=O)[O-])ccc2N1 | – | · | – | 1.6µM | ?
CN(C(=O)Oc1ccc(Cl)c2cccnc12)c1ccccc1 | 18µM | – | – | – | –
OC(O)C(Cl)(Cl)Cl | · | · | · | – | –
CC(=O)OC1CC2(O)C3CCC4CC(O)CCC4(C)C3CCC2(C)C1C1=CC(=O)OC1 (centres undefined) | ? | · | 0.18µM | 1.6µM | ?
O=c1[nH]cnc2nc(-c3ccc(N(CCCl)CCCl)cc3)[nH]c12 | ? | · | ? | 9.2µM | 15µM
COc1ccnc(N=CNOCc2ccc(C)cc2)c1C#N | – | ? | – | – | –
CC(C)CCNC(=O)c1c(N)n(Cc2ccc3c(c2)OCO3)c2nc3ccccc3nc12 | ? | ? | – | 2.6µM | ?
O=C(CN1CCCCC1)c1ccccc1 | – | · | – | · | ·
CCOC(=O)c1oc2ccc(S(=O)(=O)n3nc(-c4ccc(Cl)cc4)cc3N)cc2c1C | – | ? | ? | – | ?
SMILES | KB-V1 cytotox | ELG1 DNA repair | KB-3-1 tox | SW480 rerep | MCF10A rereplic
CCN1CCN(c2ccc(NC(C)=O)cc2Cl)CC1 | – | – | – | – | ?
Fc1ccc(C(OCCN2CCCC2)c2ccc(F)cc2)cc1 | ? | – | – | – | ?
CC1OC(OC2C(O)CC(OC3C(O)CC(OC4CCC5(C)C(CCC6C5CCC5(C)C(C7=CC(=O)OC7)C(O)CC65O)C4)OC3C)OC2C)CC(O)C1O (centres undefined) | ? | · | 0.18µM | 1.8µM | ?
c1ccc(Cn2ccnc2)cc1 | – | – | – | – | –
Oc1ccc(O)c2c1C1(Cl)C(Cl)=C(Cl)C2(Cl)C1(Cl)Cl | – | · | – | ? | 16µM
C[C@]12CC[C@H]3[C@@H](CCC4=CC(=O)CC[C@@]43C)[C@@H]1CC[C@@H]2O | 3.7µM | – | 10µM | – | –
C[C@]12CC[C@@H]3c4ccc(O)c(O)c4CC[C@H]3[C@@H]1CC[C@@H]2O | – | · | ? | ? | –
CC(=NCc1ccc(F)cc1)c1c(O)n(C)c(=O)n(C)c1=O | ? | – | 5.8µM | – | ?
CCCCCCCCCC(=O)O[C@H]1CC[C@H]2[C@@H]3CCC4=CC(=O)CC[C@@H]4[C@H]3CC[C@]12C | · | · | · | – | –
O=C(COc1ccccc1)N1CCN(CCN2C(=O)c3cccc4cccc(c34)C2=O)CC1 | ? | – | – | – | –
C[C@H]1COC2=C1C(=O)C(=O)c1c2ccc2c1CCCC2(C)C | – | ? | ? | ? | 18µM
C=CCNC(=O)c1c(N)n(CCN2CCOCC2)c2nc3ccccc3nc12 | – | – | – | – | 5.8µM
CC1CC2C(C(O)CC3(C)C(O)CCC23)C2(C)CCC(=O)C=C12 (centres undefined) | 6.5µM | · | 12µM | – | –
CC/C=C/CC(=O)N[C@@H](c1ccccc1)[C@@H](O)C(=O)O[C@H]1C[C@@]2(O)[C@@H](OC(=O)c3ccccc3)C3[C@](C)(C(=O)[C@H](OC(C)=O)C(=C1C)C2(C)C)[C@@H](O)C[C@H]1OC[C@@]31OC(C)=O (some centres undefined) | ? | ? | 0.58µM | ? | ?
Cn1c(O)c(C(=Nc2ccccc2)SCc2ccc(Cl)cc2)c(=O)n(C)c1=O | 5.2µM | ? | ? | – | ?
O=C1c2cccc3cccc(c23)C(=O)N1CCN1CCN(C(=S)Nc2ccccc2)CC1 | 18µM | 16µM | – | – | –
CCn1c(C)[n+](CC(O)COCC2CC=CCC2)c2ccccc21 (centres undefined) | – | ? | – | – | ?
C[C@H]1C/C=C/[C@H]2[C@H](O)[C@H](C)[C@@](C)(O)[C@H]3[C@H](Cc4ccccc4)NC(=O)[C@]32[C@H](O)/C=C/[C@](C)(O)C1 | – | · | – | ? | ?
Cn1c(=O)n(C)c2cc(CNCCc3ccccc3)ccc21 | – | · | – | · | ·
O=c1[nH]c(=O)n(Cc2ccccc2)c(O)c1C=NCCN1CCNCC1 | – | – | – | 6.5µM | 2.9µM
O=C(Cn1ncc2c3ccccc3n(Cc3ccc(F)cc3)c2c1=O)N1CCC2(CC1)OCCO2 | ? | 21µM | – | – | –
O=c1c2ccccc2cnn1Cc1n[nH]c(=S)n1C1CC2CCC1C2 (centres undefined) | – | ? | – | – | –
CCOC(=O)C1(CCOc2ccccc2)CCN(C2Cc3ccccc3C2)CC1 | ? | ? | ? | – | 9.2µM
C[C@]12CC[C@@H]3c4cc(O)c(O)cc4CC[C@H]3[C@@H]1CC[C@@H]2O | 13µM | · | 6.5µM | ? | 26µM
